# A selection: hits, their analogues and other compounds. The true share with any hit is near 21%.
# Pf growth 48h – inhibits P. falciparum growth in the first generation, 48 h; P. falciparum luciferase growth in erythrocytes, 48 h; Potency, µM (highest dose often 28.7 µM), for inactives: at the top dose activity change, negative = inhibition, most hits filed as inhibitors; actives 5.9% (n = 310,000); AID 504832; note: potency is the fitted concentration of half-maximal effect; % is set by controls: 0 for no effect and ±100 for the full control effect
#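 A one-generation exposure of luciferase-tagged malaria parasites in RPMI 1640/Albumax erythrocyte culture, 37 C and 5% CO2. Inhibition is inferred from decreased luminescence after adding detection reagent.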
# CHX counter – counter-screen hit for Shiga toxin inhibitors, cycloheximide | max response, % | cell reporter, cycloheximide protein synthesis inhibition counterscreen | AID 2314 | actives 12% (n = 300,000); in the data active = max response mostly above about 13%, no sharp cut-off; inactive = mostly below about 14%; note: read at 38.3 µM for the half of the compounds with a filed dose; 0% is about no effect
# AMA1-RON2 inh – inhibitors of Plasmodium falciparum AMA1-RON2 interaction | AlphaScreen AMA1-biotinylated RON2 peptide binding | actives 0.2% (n = 360,000) | Potency, µM (highest dose often 58.2 µM), inactives show at the top dose activity change, negative = inhibition, hits mostly inhibitors;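 note: potency is the fitted concentration of half-maximal effect; 0% = vehicle wells and -100% = peptide control; nearly all actives have a fitted effect of over 45% in size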
#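 AMA1 (3D7) with his tag at 25 nM final met compounds first, then biotinylated RON2 peptide at 25 nM; detection used donor plus acceptor beads, 10 µg/mL apiece, read by AlphaScreen after 30 min at room temperature.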
# HCV inhibitor – blocks hepatitis C virus; Huh7.5.1 HCVcc-Cre infection, luciferase reporter, 44 h; Potency, µM (doses to about 41.8 µM), for inactives: at the highest dose activity change, negative = inhibition, hits mostly inhibitors; actives 3.4% (n = 340,000); note: potency is the fitted concentration of half-maximal effect; % is set by controls: 0 for no effect and ±100 for the full control effect
#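 Seed cells (1,000/well) for 4 h; treat with compound and infect with HCVcc-Cre, moi about 0.5. Incubate 44 h, then detect luciferase activity.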
# Shiga toxin inh – Shiga toxin inhibition; inhibition, % at 38.7 µM; Vero cells, Shiga toxin protein synthesis inhibition reporter; actives 9.2% (n = 290,000); in the data active = inhibition mostly above about 28%, no sharp cut-off; inactive = mostly below about 43%; note: 0% is about no effect
# Pf growth 96h – inhibits malaria parasite growth, 96 h | P. falciparum luciferase reporter growth, 96 h | Potency, µM (highest dose often 28.7 µM), without a hit: at the top dose activity change, negative = inhibition, hits mostly inhibitors | actives 6.9% (n = 320,000) | AID 504834; note: potency is the fitted concentration of half-maximal effect; % is set by controls: 0 for no effect and ±100 for the full control effect
#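 P. falciparum expressing integrated firefly luciferase grown in erythrocytes (2% hematocrit, 0.05% parasitemia final) with compounds for 96 hours at 37 C, 5% CO2. Growth inhibition read as loss of luminescence after adding luciferase detection reagent.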
# Numbers without * were called inactive; i = inactive; ? = inconclusive; nt = no result given; [ ] = dose if it differs, or a comment. Unless noted, calls come from the whole dose curve; as a rule, active = well fitted curve in the direction sought with a large enough effect; inconclusive = small, poorly fitted or top-dose-only effect, or another doubt; inactive = no such curve, though single readings can be large; an effect the other way counts as inactive or inconclusive.
SMILES,Pf growth 48h,CHX counter,AMA1-RON2 inh,HCV inhibitor,Shiga toxin inh,Pf growth 96h
Cc1c(C(=O)OCCOc2ccccc2)[nH]c2c1C(=O)CCC2,nt,29.2*,-6.9%,12.6µM*,46.9*,20.7%
CC(=O)Nc1cccc(C(=O)Nc2cc(C(F)(F)F)ccc2-n2cncn2)c1,nt,nt,-4.9%,nt,nt,nt
CCC1S/C(=N/N=C/c2ccco2)N(Cc2ccccc2C)C1=O (centres undefined),?,9.4,-26.0%,?,38.4*,?
Cc1ccc(C(=O)OCC(=O)c2ccc[nH]2)s1,115.9%,29.6*,-2.1%,?,76.1*,43.2%
Cc1cccc(-c2noc(CCCC(=O)NC3CCCCC3)n2)c1,-2.0%,-4.6,4.1%,-30.2%,-11.1,12.4%
C=C1[C@@H](OC(C)=O)CC[C@]2(C)[C@@H]1C[C@@H]1C[C@H](OC(C)=O)C(C)=C([C@@H](OC(C)=O)[C@@H]2OC(C)=O)C1(C)C,6.57µM*,-1.3,-5.6%,?,-8.2,7.38µM*
COc1cc(/C=N\NC(=O)c2ccc(-c3ccccc3)cc2)cc(OC)c1O,9.28µM*,14.8*,57.6%,?,15.3,10.5%
c1ccc(NC2=NCCN2CCCC2CCCCC2)cc1,?,nt,1.0%,?,nt,?
Cc1sc2ncnc(SCC(=O)c3cccs3)c2c1C,51.0%,35.3*,36.4%,1.1%,72.0*,nt
CCCc1c(C(=O)N/N=C(\CC)c2ccccc2)nnn1-c1nonc1N,nt,nt,-14.7%,nt,nt,nt
C/C(=N\NC(=S)NCc1ccccc1)c1cccs1,-22.8%,34.5*,-15.5%,?,134.9*,?
Cc1ccc(C(=O)N/N=C/c2ccoc2)cc1C,6.4%,40.9*,105.2%,-2.3%,63.3*,-18.8%
O=C(NCCc1ccccc1)C1Cc2c(-c3ccc(Cl)cc3)ccnc2O1 (centres undefined),nt,nt,0.0%,nt,nt,nt
O=C(NCc1ccco1)c1cccs1,?,7.0,-2.0%,-0.7%,-23.0,nt
CN(C)CC1CCCCC1OC(=O)c1ccc(S(=O)(=O)N(C)c2ccccc2)cc1 (centres undefined),7.1%,-0.4,-9.1%,-3.3%,-7.7,0.0%
Cc1cc2ncc(S(C)(=O)=O)c(N)n2n1,i,4.3,35.9%,14.9%,7.9,73.2%
O=C(Nc1ccc(N2CCOCC2)cc1)c1cnccn1,114.6%,-1.3,-3.3%,-3.7%,-6.2,?
COc1ccccc1-c1ccc(SCc2ccccc2)nn1,53.4%,37.9*,7.2%,?,76.5*,?
CCOc1cc(C(=O)OCC(=O)Nc2cccc(S(=O)(=O)NC3=NCCCCC3)c2)cc(OCC)c1OCC,nt,nt,-6.9%[11.6 µM],?,nt,nt
COC(=O)[C@]12CCCCC=C1N(Cc1ccc(Cl)cc1Cl)C(=O)[C@H](CC(=O)N1CCOCC1)C2,nt,nt,-4.7%,nt,nt,nt
Cc1ccc(C(=O)N[C@@H](C)CN2C3=NC[C@H](C(C)C)N3C[C@H]2Cc2ccc(O)cc2)cc1Br,?,1.0,-10.8%,-4.8%,8.2,9.28µM*
COC(=O)C1=CN(c2ccc(N3CCOCC3)cc2)C(N)=C(C#N)C1c1cccc(F)c1 (centres undefined),nt,nt,1.7%,nt,nt,nt
CC(C)CC1C(=O)N(Cc2cn(CCC3OCCCO3)nn2)CCS(=O)(=O)N1Cc1ccc(-c2ccc(Cl)c(Cl)c2)cc1 (centres undefined),nt,nt,-4.6%,nt,nt,nt
O=S(=O)(c1ccccc1)N1CN(c2ccc(F)cc2F)c2nc3ccccc3nc21,nt,nt,-13.7%,?,nt,nt
COC(=O)c1ccccc1NC(=O)NN1CCN(C)CC1,9.6%,-3.2,-6.7%,14.1%,-23.6,?
SMILES,Pf growth 48h,CHX counter,AMA1-RON2 inh,HCV inhibitor,Shiga toxin inh,Pf growth 96h
CS(=O)(=O)N1N=C(c2cccs2)CC1c1ccccc1F (centres undefined),9.9%,-1.7,-15.3%,12.7%,11.8,-28.6%
O=C(C(=Cc1ccccc1)CN1CCCCC1)c1ccccc1,nt,nt,-6.1%,2.24µM*,nt,nt
N/C(=N\OC(=O)Cc1ccccc1[N+](=O)[O-])c1cccnc1,-7.8%,11.5,1.2%,12.1%,42.9,76.0%
CN(Cc1c(C(=O)N2CCCCCCC2)nc2ccc(Cl)cn12)C1CCOC1 (centres undefined),-8.5%,-0.5,5.4%,nt,-5.2,-1.0%
O=[N+]([O-])c1ccc(S(=O)(=O)c2ccccc2)nc1,2.94µM*,-10.3,-2.3%,?,-25.7,1.65µM*
Cc1cc(C)c2c(=O)n3c(nc2c1)C(CC(C)C)NC(=O)c1cccnc1-3 (centres undefined),nt,nt,9.8%,nt,nt,nt
CN(C)C1CCN(Cc2cc(COCc3ccccc3)c3cccnc3c2O)C1 (centres undefined),0.828µM*,nt,nt,nt,nt,?
O=c1[nH]n2c(=O)c3c([nH]c2c1N=Nc1cccc(C(F)(F)F)c1)CCCC3,13.1µM*,-1.1,48.8%,6.9%,10.3,?
CCCCCCCCCCCCCCCCOCCOCCOCCOCCOCCOCCOCCOCCOCCOCCOCCOCCOCCOCCOCCOCCOCCOCCOCCOCCO,13.5µM*,nt,nt,nt,nt,6.75µM*
Cc1cc(C)c2c(N)c3cccc(C)c3nc2n1,4.15µM*,-4.2,7.2%,12.6µM*,-23.6,6.57µM*
COc1ccc(N2Cc3ccc(OC)c(OC)c3C2=O)cc1,138.5%,47.8*,0.0%,4.0%,75.8*,101.3%
COc1ccc(CNC(=O)C/C(C)=N/NC(=O)c2cc(OC)cc(OC)c2)cc1,31.0%,-3.5,nt,nt,-7.1,24.6%
Cc1cc(=O)oc2cc(OCC(=O)Nc3c(C)n(C)n(-c4ccccc4)c3=O)c(Cl)cc12,-3.0%,nt,-4.4%,?,nt,1.8%
COc1cccc(NC(=O)N2CCCCCC2)c1,99.6%,74.4*,-9.8%,17.3%,46.2*,27.2%
O=C(NCCCN1CCOCC1)c1cc(-c2ccc(Cl)c(Cl)c2)on1,?,7.3,0.9%,12.6µM*,20.2,335.6%
COc1cccc(/C=N/Nc2ncnc(Cl)c2N)c1O,1.65µM*,55.0*,-19.0%,5.62µM*,40.2*,2.62µM*
CS(=O)(=O)N1CCN(c2nc3ccccc3s2)CC1,48.5%,11.6*,-5.4%,4.4%,11.5,-7.7%
N#CC1=C(SCC(=O)c2ccc(Br)cc2)NC2=C(C(=O)CCC2)C1c1ccco1 (centres undefined),?,0.5,-5.3%,4.47µM*,6.7,nt

# Assay outcomes (PubChem)
